Shown are actives, neighbours in structure and some others; about 2.4% of the full set was active somewhere.
D2 ag-1: agonists of human D2 dopamine receptor. P14416. HEK293 T-REx D2 cells, calcium flux agonist mode. activation, % at 2 µM. actives 0.53% (n = 340,000);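 active means activation over 3 SD above normal in the single-dose calcium agonist read, cut at about 30% in these data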
Target sequence (P14416 whole entry, looked up): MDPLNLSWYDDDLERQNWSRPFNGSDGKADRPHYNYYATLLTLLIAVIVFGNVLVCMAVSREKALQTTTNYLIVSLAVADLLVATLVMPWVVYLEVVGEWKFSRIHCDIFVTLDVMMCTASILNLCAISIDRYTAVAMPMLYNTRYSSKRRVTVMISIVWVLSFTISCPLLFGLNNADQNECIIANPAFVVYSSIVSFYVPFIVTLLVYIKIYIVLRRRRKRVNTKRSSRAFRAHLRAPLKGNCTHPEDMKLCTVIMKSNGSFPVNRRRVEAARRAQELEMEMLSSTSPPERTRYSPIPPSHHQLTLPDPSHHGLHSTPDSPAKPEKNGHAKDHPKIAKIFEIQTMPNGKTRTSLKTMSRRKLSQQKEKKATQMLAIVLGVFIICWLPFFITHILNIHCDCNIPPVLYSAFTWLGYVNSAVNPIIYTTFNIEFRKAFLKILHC
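HEK293 Trex D2 cells, tetracycline-induced, o/n 30 C 5% CO2; no-wash Ca dye, RT 30–90 min; 10-cycle baseline, 23 nl cpd added, kinetic Ca read 180 s; agonist hits = positive Ca response.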
D2 PAM-1: potentiates the human D2 dopamine receptor allosterically. AID 624464. DiscoveRx D2 beta-arrestin cells, luminescence, 90 min; 100% = 57 uM dopamine signal. actives 0.23% (n = 360,000). P14416. potentiation, % (concentration not given with the values); in the data active means potentiation above about 50%; inconclusive means mostly about 30% to 49%
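D2 cells co-treated with compound plus 50 nM dopamine (EC20) for 90 min at 37 deg C to detect potentiation. Beta-arrestin recruitment was read as enzyme-fragment luminescence after 1 h at ambient temperature. Full response was set by 57 uM dopamine.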
D2 antag: antagonists of human D2 dopamine receptor; P14416; HEK293 TREx D2 cells, calcium flux, dopamine EC80; inhibition, % at 10 µM; actives 2% (n = 340,000); AID 485344; in the data active means inhibition above about 30%; inactive means below that, where a call was filed
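Overnight-induced (tetracycline, 30 C) HEK293 T-REx cells carrying force-coupled D2 receive a no-wash calcium dye, then compound, then EC80 dopamine at 180 s; signals are read kinetically throughout.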
D2 ag-2: human D2 receptor agonism in beta-arrestin assay. P14416. DiscoveRx PathHunter D2 beta-arrestin, luminescence, 90 min; 100% = 57 uM dopamine signal. activation, % (no concentration beside the values). actives 0.084% (n = 360,000); in the data active means activation above about 40%; inconclusive means between about 15% and that limit
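DiscoveRx PathHunter D2 beta-arrestin cells (2,100/well) attached overnight, then compound-stimulated 90 min at 37 C in HBSS/10 mM HEPES/0.1% Tween-20 buffer; beta-galactosidase complementation read by luminescence after 1 h at ambient temperature. Dopamine 57 uM final (EC100) as control.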
D2 PAM-2: D2 dopamine receptor (human) potentiation | potentiation, % at 10 µM | AID 485347 | actives 0.34% (n = 340,000) | HEK293 T-REx D2, calcium flux, EC20 dopamine potentiation | P14416;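 active means potentiation over 3 SD above the plate norm, cut at about 30% in these data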
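Primary screen. Calcium kinetics in induced HEK293 T-REx D2 cells: compound pre-addition 180 s, EC20 dopamine, 180 s more.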
D3 ag: confirmation of human D3 dopamine receptor agonists, beta-arrestin; DiscoveRx D3 beta-arrestin cells, luminescence, 90 min; shares compounds with D2 ag-1; actives 4% (n = 2,300); Potency, µM (highest dose often 76.9 µM), usual class: activators; further: nearly all actives have a fitted effect of over 70% in size
D2 ag-3: D2 receptor agonism, beta-arrestin counterscreen; shares compounds with D2 ag-1; DiscoveRx PathHunter D2 beta-arrestin, luminescence, 90 min; response scale: percent relative to full dopamine signal; Potency, µM (titrated, usually from 76.9 µM), usual class: activators; actives 5.9% (n = 2,300); AID 720507; further: nearly all actives have a fitted effect of over 70% in size
Hits are given with their value; n = inactive; u = inconclusive; x = no result given. Unless noted, the call rests on the fitted dose curve; in most records, active means well fitted activation curve with a large enough effect; inconclusive means small, poorly fitted or top-dose-only effect; inactive means flat fitted curve, though single readings scatter.

SMILES	D2 ag-1	D2 PAM-1	D2 antag	D2 ag-2	D2 PAM-2	D3 ag	D2 ag-3
Cc1cccc(C)c1OCC(O)CN1CCN(c2ccccc2)CC1 (stereo not drawn)	80	n	87	u	n	n	u
CCc1nc2ccc(C(=O)NCCCN3CCN(c4ccccc4F)CC3)cc2nc1CC	n	n	88.4	n	n	n	n
CC1CN(CCn2cnc3c(N)ncnc32)CC(C)O1 (stereo not drawn)	n	n	45.8	n	n	n	n
O=c1cc(CN2CCN(c3ccccc3)CC2)nc2scc(-c3ccccc3)n12	n	n	n	u	n	x	x
COc1cccc(-c2noc(N)c2C#N)c1	n	u	n	u	n	x	x
O=C(NC(=S)N1CCN(Cc2ccccc2)CC1)c1ccco1	70	n	n	n	n	n	n
COc1ccc(Oc2ncc(CN3CCN(c4ccccc4)CC3)s2)cc1	72	n	76	42	n	u	5.6µM
CCN(C#N)c1nc(NC(C)C)nc(NC(C)(C)C)n1	40	n	n	n	n	n	n
CCOC(=O)C1=CCN(Cc2ccccc2)CC1	83	n	101	77	n	n	u
CN(C)c1ccc(NC(=O)CSC2=Nc3ccccc3C3=NC(CCC(=O)NCc4cccs4)C(=O)N23)cc1 (stereo not drawn)	n	x	x	x	n	x	x
CCN1CCN(c2ccc(S(=O)(=O)N3CCOCC3)cc2NC(=O)c2ccc(C)cc2C)CC1	n	n	n	n	n	n	n
COc1cccc(CNC(=O)CSc2ncc3c(n2)-c2cc(Cl)ccc2N(C)S3(=O)=O)c1	n	x	x	x	x	x	x
COc1cccc(CC(=O)OCc2csc(CC(=O)Nc3ccccc3C)n2)c1	n	n	n	n	n	n	n
O=C(NCC(c1cccnc1)N1CCc2ccccc21)c1ccc(F)cc1 (stereo not drawn)	n	x	x	x	n	x	x
O=C(Nc1ccc(F)cc1)c1ccc2ncsc2c1	n	n	n	n	n	x	x
O=C(CCC(=O)N1CC2CCCN2c2ccccc21)NCc1ccc(F)cc1 (stereo not drawn)	n	x	x	x	n	x	x
CCS(=O)(=O)N1CCCc2cc(C(=O)Nc3cc([N+](=O)[O-])ccc3C)ccc21	n	x	x	x	n	x	x
O=C(CSc1nc2c(c(=O)[nH]1)CN(Cc1ccc3c(c1)OCO3)CC2)Nc1ccc(F)c(F)c1	n	x	x	x	n	x	x
COc1ccccc1N(CC(O)Cn1c(C)nc2ccccc21)S(=O)(=O)c1ccccc1 (stereo not drawn)	n	n	n	n	n	x	x
O=C(O)c1cn(-c2ccccc2)nc1-c1cccnc1	n	n	n	n	n	x	x
O=C(COc1ccc(Br)cc1)NNC(=O)c1ccc(-n2cncn2)c([N+](=O)[O-])c1	n	n	n	n	n	n	n
O=C(NCCS(=O)(=O)N1CCN(c2ccccc2)CC1)c1ccccc1F	n	n	n	n	n	n	n
CC(=O)c1ccc(OCC(O)CN2CCN(c3ccc(F)cc3)CC2)cc1 (stereo not drawn)	83	n	n	n	n	n	n
O=C1C2CCCN2C(=O)N1CCCCN1CCN(c2cccc(Cl)c2)CC1 (stereo not drawn)	66	n	80	n	n	n	n
O=C1c2ccccc2C(Nc2ccc(S(=O)(=O)N3CCCCCC3)cc2)N1c1ccccn1 (stereo not drawn)	n	n	n	n	n	x	x
SMILES	D2 ag-1	D2 PAM-1	D2 antag	D2 ag-2	D2 PAM-2	D3 ag	D2 ag-3
O=C(CN1CCc2ccccc2C1)Nc1cc(S(=O)(=O)N2CCOCC2)ccc1N1CCCC1	76.3	n	83.2	n	n	n	n
COc1ccc(NC(=S)N(CCCN2CCC(C)CC2)Cc2cccs2)cc1	n	n	n	n	x	x	x
COC(=O)c1ccc(NC(=O)CCN2CCN(c3ccccc3)CC2)cc1	54	n	50	u	n	u	u
Clc1ccc(OCCCCCN2CCCC2)c(Br)c1	n	n	n	n	n	x	x
COCCN1CCc2nc(SCC(=O)Nc3ccc(C)c(Cl)c3)[nH]c(=O)c2C1	n	x	x	x	n	x	x
O=C(NCCN1CCCC1)c1ccc2c(c1)N(Cc1ccc(F)cc1)C(=O)c1ccccc1S2=O (stereo not drawn)	n	n	n	n	n	x	x
Cc1nn(CC(=O)Nc2ccc(C(C)C)cc2)c(=O)c2c(C)n(-c3ccc(Cl)cc3)nc12	n	x	x	x	n	x	x
Cc1cc(C(C)(C)C)ccc1OCCN1CCCC1	x	n	x	n	x	n	n
CCOC(=O)N1CCN(Cc2ccc(OCC(O)CN3CCCCC3)cc2)CC1 (stereo not drawn)	62.9	n	50.9	u	n	n	u
O=C(CSc1ncn[nH]1)N1N=C2/C(=C/c3ccccc3)CCCC2C1c1ccccc1 (stereo not drawn)	41	n	33	n	n	n	u
Nc1cccc(C#Cc2ccc3c(=O)c4ccccc4oc3c2)c1	n	n	n	n	n	n	n
CCc1ccc(NCc2cc3cc4c(cc3n(CC(=O)Nc3ccc(Cl)cc3)c2=O)OCO4)cc1	n	x	x	x	n	x	x
COc1ccc(OC)c(-n2c(CN3CCC(C(N)=O)CC3)nc3ccccc3c2=O)c1	57	n	n	n	n	n	n
CC(=O)Nc1ccc(NC(=O)CCS(=O)(=O)c2ccc3c(c2)oc(=O)n3C)cc1	n	n	n	n	n	x	x
CC(=O)c1ccc(NC(=O)C2=CC(c3ccc(C)cc3)=NS(=O)(=O)N2C)cc1	n	x	x	x	n	x	x
N#CC1=C(N)NC(SCC(=O)Nc2ccc(Br)cc2)=C(C#N)C12CCCCC2	75.4	n	n	n	n	n	n
CCOC(=O)c1ccccc1NS(=O)(=O)c1ccc(N2CCCCS2(=O)=O)cc1	n	x	x	x	n	x	x
Cc1ccc(NC(=O)NCCN2CCN(c3ccccc3)CC2)cc1Cl	66	n	65	n	n	n	u
C/C(=N\Nc1nccnc1Cl)c1ccc(Br)cc1	n	n	n	n	n	x	x
COc1ccccc1N1CCN(CC(O)COc2ccc3c(C)cc(=O)oc3c2)CC1 (stereo not drawn)	n	n	72	u	n	n	n
COc1ccc(SC[C@H](Cc2ccccc2)N2CC[C@@H](C(C)(C)C)CCC2=O)cc1	n	n	n	n	n	n	n
Cc1ccc(S(=O)(=O)N2CCN(C(=O)COC(=O)CSc3cc(C)ccc3C)CC2)c(C)c1	n	n	n	n	n	n	n
COc1ccc(C2C(=O)N(C3CCCCC3)CC(=O)N2CCc2ccc(C)cc2)cc1OC (stereo not drawn)	n	x	x	x	n	x	x

Bioassay records: PubChem BioAssay, National Center for Advancing Translational Sciences (NCATS)
